Smad3 inh = inhibitors of human Smad3 transcription factor binding; P84022; TR-FRET Smad3/Dy647-FoxH1 peptide binding, europium anti-His; inhibition, % at 25 µM; 88,000 tested, 0.29% active; AID 630;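 active = compounds that reduce the energy-transfer binding signal between the protein and its labelled peptide by more than half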
Target sequence (P84022 whole entry, looked up): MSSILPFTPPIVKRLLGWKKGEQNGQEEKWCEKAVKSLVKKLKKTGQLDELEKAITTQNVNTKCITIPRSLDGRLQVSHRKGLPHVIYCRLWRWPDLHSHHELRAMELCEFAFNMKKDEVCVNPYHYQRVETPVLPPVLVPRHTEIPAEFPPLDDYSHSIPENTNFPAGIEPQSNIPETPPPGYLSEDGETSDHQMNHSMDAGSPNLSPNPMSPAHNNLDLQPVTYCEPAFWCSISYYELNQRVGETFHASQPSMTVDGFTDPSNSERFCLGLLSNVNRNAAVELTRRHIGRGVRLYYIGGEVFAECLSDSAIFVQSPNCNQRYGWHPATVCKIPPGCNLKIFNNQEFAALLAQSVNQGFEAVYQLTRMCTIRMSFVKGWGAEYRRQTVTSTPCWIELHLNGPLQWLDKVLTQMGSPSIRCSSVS
PostGolgi ctrl = yeast control strain growth, post-Golgi counter-screen. AID 738. 98,000 tested, 5% active. inhibition, % at 10 µM. efflux-deficient yeast background strain, growth absorbance A615, 16 h
hDAT+cocaine = changed human dopamine transporter uptake under cocaine IC80 | AID 449768 | LLC-PK1 hDAT cells, [14C]-dopamine uptake with cocaine IC80; actives deviate in either direction | Q01959 | 110,000 tested, 1.3% active | B-score at 10 µM;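 active = Z score or B-score, a plate-position-corrected score, falls beyond the plate's 99.7% confidence bounds, in either direction; inactive = both scores lie inside the 99.7% bounds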
PostGolgi yeast = growth inhibition of a yeast mutant, post-Golgi transport screen. post-Golgi transport phenotypic cell assay. inhibition, % at 10 µM. 98,000 tested, 0.9% active. AID 739;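 note: yeast cells grown in 1536-well plates; yeast grown about 18 h at 30C before absorbance read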
TNAP act DEA = activators of human TNAP at intermediate phosphate acceptor; 64,000 tested, under 10 active; activation factor at 20 µM; purified TNAP, CDP-star luminescence, 100 mM DEA, 30 min; active compounds read high; scale: 0 levamisole-inhibited, 1 vehicle-only enzyme; P05186;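 active = activation factor of at least 2 at 20 µM, relative to controls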
Cav3 T inh = human Cav3.2 channel inhibition, primary screen; Cav3.2-expressing cells, Fluo-4 calcium fluorescence FDSS; active compounds read low; B-score at 10 µM; 100,000 tested, 4% active; AID 449739;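 active = single-dose well whose peak fluorescence ratio is a statistical outlier from its plate by either plate-standardised score or position-corrected B-score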
Each line names hits and unclear results; the compound was inactive in the other large screens. Most compounds without a hit are left out; they make up all but 8.7% or so of the library. Cut-off read from the data, not from the text of the source, unless noted: active = inhibition above about 30%; inactive = the rest.

Cc1ccccc1CSCC(=O)c1c(N)n(CC(C)C)c(=O)n(C)c1=O	none (no result: TNAP act DEA)
CCCCNC(=O)CN(CCc1ccccc1)S(C)(=O)=O	Cav3 T inh -5.3 (no result: TNAP act DEA)
CC(O)CNc1nc2c(c(=O)n(C)c(=O)n2C)n1Cc1cccc(C(F)(F)F)c1 (configuration not stated)	hDAT+cocaine 1.8
Cn1c(/N=C/c2cc(Cl)ccc2O)nc2ccccc21	Cav3 T inh -4.8
CC/C(=N\NC(=O)c1ccncc1)C12CC3CC(CC(C3)C1)C2	none (no result: Smad3 inh, TNAP act DEA)
Cc1cc2c(cc(C(=O)OCC(=O)NCc3cccs3)n2C(C)C)o1	PostGolgi ctrl 56.7
CC(=O)Nc1ccc(NC(=O)C2CCCN(c3nnc(-n4cccc4)s3)C2)cc1 (configuration not stated)	none (no result: Smad3 inh)
CC(C)c1ccc(C2C3CSCC=C3C(C#N)=C(N)C2(C#N)C#N)cc1 (configuration not stated)	PostGolgi yeast 74 (no result: TNAP act DEA)
Cc1[nH]nc(-c2ccc(OCc3cnn(-c4ccccc4)c3)cc2O)c1Oc1ccccc1F	PostGolgi ctrl 42 (no result: Smad3 inh, TNAP act DEA)
COc1ccc(NC(=O)CSc2nnc(Cc3cccs3)n2-c2ccc(C)cc2)cc1	Cav3 T inh -5.3 (no result: TNAP act DEA)
COc1ccc(OCC(=O)NC(=S)N2CCCc3ccccc32)cc1	none (no result: Smad3 inh, TNAP act DEA)
COc1ccc(NC(=O)C2CCCO2)cc1OC (configuration not stated)	Smad3 inh 71.5 (no result: TNAP act DEA)
CC1=CCC2C(=O)N(c3ccc(C)c(Br)c3)C(=O)C2C1 (configuration not stated)	none (no result: Smad3 inh)
On1onc2c3cc(-c4ccccc4)nc3ccc21	PostGolgi ctrl 94, PostGolgi yeast 96 (no result: hDAT+cocaine, Cav3 T inh)
O=C(NC(=S)N1CCCc2ccccc21)c1ccccc1	none (no result: Smad3 inh, TNAP act DEA)
Cn1c(NC(=O)CCc2ccccc2)cc(=O)n(C)c1=O	PostGolgi ctrl 36
COc1ccc(NC(=O)c2c(-c3ccccc3Cl)noc2C)c(OC)c1	none
COc1ccc(-c2nc3c4ccccc4[nH]c(=O)n3n2)cc1	none (no result: TNAP act DEA)
Nc1ccc(-c2nc3c(Cl)c(N)ccc3[nH]2)cc1	PostGolgi ctrl 33
COc1ccc(C(O)(C(=O)NNc2ccc(C)cc2)c2cccs2)cc1 (configuration not stated)	hDAT+cocaine -7.9 (no result: Smad3 inh, TNAP act DEA)
CC(C)CN(CC(C)C)C(=O)Cc1coc2ccc3ccccc3c12	Cav3 T inh -4.9 (no result: TNAP act DEA)
N#Cc1cnn(Cc2ccccc2)c1/N=C/N1CCOCC1	none
Cc1nc2ccccc2c(=O)n1NC(=O)Cc1ccc(Br)cc1	none (no result: TNAP act DEA)
CCOC(=O)c1c(C)[nH]c(C(=O)OCC(=O)N2c3ccccc3CC2C)c1C (configuration not stated)	none
O=C1CCCN1c1ccc(S(=O)(=O)NCCOc2ccccc2)cc1	none (no result: PostGolgi ctrl, PostGolgi yeast, TNAP act DEA)
O=C(NCCNC(=O)c1cc(OCC(F)(F)F)ccc1OCC(F)(F)F)Nc1cccc(C(F)(F)F)c1	Cav3 T inh -8 (no result: Smad3 inh, TNAP act DEA)
O=S(=O)(NCC(c1cccnc1)N1CCN(c2ccccc2F)CC1)c1cccs1 (configuration not stated)	PostGolgi ctrl 35, PostGolgi yeast 62 (no result: TNAP act DEA)
COC(=O)c1c(NC(=O)c2nc3nc(C)cc(C(F)F)n3n2)sc2c1CCC2	PostGolgi ctrl 34 (no result: Smad3 inh, TNAP act DEA)
COCCn1c(SCC(=O)Nc2ncc(C)s2)nc2sc3c(c2c1=O)CCC3	none
O=C(c1ccco1)N1CCN(c2nc(C3CC3)nc3c2nnn3Cc2ccccc2Cl)CC1	none (no result: PostGolgi ctrl, PostGolgi yeast, TNAP act DEA)
CCOc1cc(C2NN=C(c3ccccc3)S2)ccc1OCc1ccc(F)cc1 (configuration not stated)	none (no result: Smad3 inh, TNAP act DEA)
CCN(CC)S(=O)(=O)c1ccc(C)c(NC(=O)COC(=O)c2ccc(C)c(S(=O)(=O)N3CCOCC3)c2)c1	Cav3 T inh -4.16 (no result: Smad3 inh, TNAP act DEA)
CSc1nc2nccc(-c3ccc(Cl)cc3)n2n1	PostGolgi ctrl 40 (no result: TNAP act DEA)
Cc1ccc(NC(=O)CC2SCCNC2=O)cc1Cl (configuration not stated)	none
O=C(c1cc2ccccc2oc1=O)N(Cc1ccccc1)Cc1ccc2c(c1)OCO2	Cav3 T inh -6.1 (no result: PostGolgi ctrl, PostGolgi yeast, TNAP act DEA)
O=C(c1cccs1)N1CCCC(c2ccccc2)C1 (configuration not stated)	PostGolgi ctrl 37
COc1ccc(Cc2nc(C(=O)Nc3ccc(Cl)cc3)cs2)cc1	PostGolgi ctrl 38 (no result: TNAP act DEA)
CCC(c1nnnn1Cc1ccccc1)N(Cc1ccco1)Cc1cc2cc(OC)ccc2[nH]c1=O (configuration not stated)	PostGolgi ctrl 40.6, hDAT+cocaine 3.4
O=C(CN(Cc1ccco1)C(=O)CNS(=O)(=O)c1ccc(Cl)cc1)NC1CCCCC1	Cav3 T inh -4.84
CC1=CC(C)(C)N(S(=O)(=O)c2ccc(C)cc2)c2ccccc21	PostGolgi ctrl 32 (no result: TNAP act DEA)
Nc1nc(-c2ccco2)nn1C(=O)c1ccccc1	none (no result: TNAP act DEA)
Cc1cc(NC(=O)CSc2nc(CCC3CCCC3)nc3ccccc23)no1	Cav3 T inh -8.74 (no result: Smad3 inh)
O=C(Cc1cccc2ccccc12)NNC(=O)Nc1cccc(Cl)c1	Cav3 T inh -7.89 (no result: Smad3 inh, TNAP act DEA)
